Data taken from the supplement of paper PMC8728848.
Shown is part of a subset that was picked to be rich in the strongest signals.

Legend:
Experiment in all cases: glycan array binding signal (z-score within array); higher = stronger binding
Conditions in all cases: glycan notation: IUPAC condensed, linker removed
[1] = target: Fuc(a1-2)Gal(b1-3)GalNAc(a1-3)[Fuc(a1-2)]Gal(b1-4)Glc
Summary of the method: (§1)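 Glycan array binding is given as a within-array Z-score, which can be read as non-binding when negative. The arrays, 3228 of them, came from the Consortium for Functional Glycomics database and were retained only where the protein sequence was available. Z-scores were averaged across arrays of the same protein sequence at different concentrations or buffers and across linkers.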

[2] = target: Fuc(a1-2)Gal(b1-3)GalNAc(a1-3)[Fuc(a1-2)]Gal(b1-4)GlcNAc
Summary of the method: as §1

[3] = target: Fuc(a1-2)Gal(b1-4)[Fuc(a1-3)]GlcNAc(b1-2)Man(a1-3)[Fuc(a1-2)Gal(b1-4)[Fuc(a1-3)]GlcNAc(b1-2)Man(a1-6)]Man(b1-4)GlcNAc(b1-4)GlcNAc
Summary of the method: as §1

[4] = target: Fuc(a1-2)Gal6S(b1-4)GlcNAc
Summary of the method: as §1

[5] = target: Fuc(a1-2)[Gal(a1-3)]Gal
Summary of the method: as §1

[6] = target: Fuc(a1-2)[GalNAc(a1-3)]Gal(b1-3)GalNAc(a1-3)[Fuc(a1-2)]Gal(b1-4)GlcNAc
Summary of the method: as §1

[7] = target: Fuc(a1-2)[GalNAc(a1-3)]Gal(b1-3)GlcNAc
Summary of the method: as §1

[8] = target: Fuc(a1-2)[GalNAc(a1-3)]Gal(b1-4)GlcNAc(b1-2)Man(a1-3)[Fuc(a1-2)[GalNAc(a1-3)]Gal(b1-4)GlcNAc(b1-2)Man(a1-6)]Man(b1-4)GlcNAc(b1-4)GlcNAc
Summary of the method: as §1

[9] = target: Fuc(a1-2)[GalNAc(a1-3)]Gal(b1-4)GlcNAc(b1-3)Gal(b1-4)GlcNAc
Summary of the method: as §1

[10] = target: Fuc(a1-2)[GalNAc(a1-3)]Gal(b1-4)GlcNAc(b1-3)Gal(b1-4)GlcNAc(b1-3)Gal(b1-4)GlcNAc
Summary of the method: as §1

[11] = target: Fuc(a1-2)[GalNAc(a1-4)]Gal(b1-4)GlcNAc
Summary of the method: as §1

[12] = target: Gal(a1-2)Gal
Summary of the method: as §1

[13] = target: Gal(a1-3)Gal(b1-4)GlcNAc(b1-3)GalNAc
Summary of the method: as §1

[14] = target: Gal(b1-3)GalNAc(a1-3)[Fuc(a1-2)]Gal(b1-4)Glc
Summary of the method: as §1

[15] = target: Gal(b1-3)GalNAc(b1-4)[Neu5Ac(a2-3)]Gal(b1-4)Glc
Summary of the method: as §1

[16] = target: Gal(b1-3)GlcNAc(a1-6)Gal(b1-4)GlcNAc
Summary of the method: as §1

[17] = target: Gal(b1-3)GlcNAc(b1-3)Gal(b1-3)GlcNAc
Summary of the method: as §1

[18] = target: Gal(b1-3)GlcNAc(b1-3)Gal(b1-4)GlcNAc
Summary of the method: as §1

[19] = target: Gal(b1-4)GlcNAc(b1-2)Man(a1-6)[GlcNAc(b1-2)Man(a1-3)]Man(b1-4)GlcNAc(b1-4)GlcNAc
Summary of the method: as §1

[20] = target: Gal3S(b1-4)[Fuc(a1-3)]Glc6S
Summary of the method: as §1

[21] = target: GalNAc(a1-3)GalNAc
Summary of the method: as §1

[22] = target: GalNAc(a1-3)GalNAc(a1-3)Gal(a1-4)Gal(b1-4)GlcNAc
Summary of the method: as §1

[23] = target: Glc(a1-4)Glc
Summary of the method: as §1

[24] = target: GlcNAc(b1-2)Gal(b1-3)GalNAc
Summary of the method: as §1

[25] = target: GlcNAc(b1-2)Man(a1-3)[GlcNAc(b1-2)Man(a1-6)]Man(b1-4)GlcNAc(b1-4)GlcNAc
Summary of the method: as §1

[26] = target: GlcNAc(b1-3)Gal(b1-4)GlcNAc
Summary of the method: as §1

[27] = target: GlcNAc(b1-4)Gal(b1-4)GlcNAc
Summary of the method: as §1

[28] = target: Kdn(a2-3)Gal(b1-3)GalNAc
Summary of the method: as §1

[29] = target: Kdn(a2-3)Gal(b1-4)GlcNAc
Summary of the method: as §1

[30] = target: Man(a1-2)Man(a1-6)[Man(a1-3)]Man(a1-6)[Man(a1-2)Man(a1-2)Man(a1-3)]Man(b1-4)GlcNAc(b1-4)GlcNAc
Summary of the method: as §1

[31] = target: Neu5Ac(a2-3)Gal(b1-4)[Fuc(a1-3)]GlcNAc(b1-3)GalNAc
Summary of the method: as §1

[32] = target: Neu5Ac(a2-3)GalNAc
Summary of the method: as §1

[33] = target: Neu5Ac(a2-6)Gal
Summary of the method: as §1

[34] = target: Neu5Ac(a2-8)Neu5Ac(a2-8)Neu5Ac(a2-8)Neu5Ac(a2-3)[GalNAc(b1-4)]Gal(b1-4)Glc
Summary of the method: as §1

B1: Flo10 (Saccharomyces cerevisiae), P36170 (protein)
chain: MPVAARYIFLTGLFLLSVANVALGTTEACLPAGEKKNGMTINFYQYSLKDSSTYSNPSYMAYGYADAEKLGSVSGQTKLSIDYSIPCNGASDTCACSDDDATEYSASQVVPVKRGVKLCSDNTTLSSKTEKRENDDCDQGAAYWSSDLFGFYTTPTNVTVEMTGYFLPPKTGTYTFGFATVDDSAILSVGGNVAFECCKQEQPPITSTDFTINGIKPWNADAPTDIKGSTYMYAGYYYPIKIVYSNAVSWGTLPVSVVLPDGTEVNDDFEGYVFSFDDNATQAHCSVPNPAEHARTCVSSATSSWSSSEVCTECTETESTSYVTPYVTSSSWSSSEVCTECTETESTSTSTPYVTSSSSSSSEVCTECTETESTSYVTPYVSSSTAAANYTSSFSSSSEVCTECTETESTSTSTPYVTSSSWSSSEVCTECTETESTSYVTPYVSSSTAAANYTSSFSSSSEVCTECTETESTSTSTPYVTSSSSSSSEVCTECTETESTSYVTPYVSSSTAAANYTSSFSSSSEVCTECTETESTSTSTPYVTSSSWSSSEVCTECTETESTSYVTPYVSSSTAAANYTSSFSSSSEVCTECTETESTSTSTPYATSSTGTATSFTASTSNTMTSLVQTDTTVSFSLSSTVSEHTNAPTSSVESNASTFISSNKGSVKSYVTSSIHSITPMYPSNQTVTSSSVVSTPITSESSESSASVTILPSTITSEFKPSTMKTKVVSISSSPTNLITSYDTTSKDSTVGSSTSSVSLISSISLPSSYSASSEQIFHSSIVSSNGQALTSFSSTKVSSSESSESHRTSPTTSSESGIKSSGVEIESTSTSSFSFHETSTASTSVQISSQFVTPSSPISTVAPRSTGLNSQTESTNSSKETMSSENSASVMPSSSATSPKTGKVTSDETSSGFSRDRTTVYRMTSETPSTNEQTTLITVSSCESNSCSNTVSSAVVSTATTTINGITTEYTTWCPLSATELTTVSKLESEEKTTLITVTSCESGVCSETASPAIVSTATATVNDVVTVYSTWSPQATNKLAVSSDIENSASKASFVSEAAETKSISRNNNFVPTSGTTSIETHTTTTSNASENSDNVSASEAVSSKSVTNPVLISVSQQPRGTPASSMIGSSTASLEMSSYLGIANHLLTNSGISIFIASLLLAIV
- glycan array binding signal (z-score) [1]: -0.704
- glycan array binding signal (z-score) [2]: 0.044
- glycan array binding signal (z-score) [3]: -0.165
- glycan array binding signal (z-score) [4]: 0.331
- glycan array binding signal (z-score) [5]: -0.579
- glycan array binding signal (z-score) [6]: 1.12
- glycan array binding signal (z-score) [7]: -0.144
- glycan array binding signal (z-score) [8]: 3.27
- glycan array binding signal (z-score) [9]: 4.78
- glycan array binding signal (z-score) [10]: 5.34
- glycan array binding signal (z-score) [11]: -0.76
- glycan array binding signal (z-score) [12]: 3.67
- glycan array binding signal (z-score) [13]: -0.351
- glycan array binding signal (z-score) [14]: 3.64
- glycan array binding signal (z-score) [15]: 0.092
- glycan array binding signal (z-score) [16]: 0.52
- glycan array binding signal (z-score) [17]: 3.58
- glycan array binding signal (z-score) [18]: 0.23
- glycan array binding signal (z-score) [19]: 0.034
- glycan array binding signal (z-score) [20]: -0.042
- glycan array binding signal (z-score) [21]: 0.641
- glycan array binding signal (z-score) [22]: 1.74
- glycan array binding signal (z-score) [23]: -0.77
- glycan array binding signal (z-score) [24]: -0.768
- glycan array binding signal (z-score) [25]: -0.394
- glycan array binding signal (z-score) [26]: -0.536
- glycan array binding signal (z-score) [27]: -0.716
- glycan array binding signal (z-score) [28]: 0.113
- glycan array binding signal (z-score) [29]: -0.202
- glycan array binding signal (z-score) [30]: -0.712
- glycan array binding signal (z-score) [31]: -0.323
- glycan array binding signal (z-score) [32]: -0.639
- glycan array binding signal (z-score) [33]: 5.85
- glycan array binding signal (z-score) [34]: 0.14
